40 molecules from PubChem BioAssay (NCATS) can be followed below.

Records with an inconclusive call do not appear. A number with no mark means an inactive call. Activity calls are given as the source filed them. Calls follow the shape of the dose curve; as a rule, active = well fitted cell-killing curve with a large enough effect; inconclusive = small, poorly fitted or top-dose-only effect; inactive = flat fitted curve, though single readings scatter.
% is scaled to controls: 0 for no effect and ±100 for the full control effect; potency is read from the fitted curve at half-maximal effect.

A short description of this assay: qHTS of pediatric cancer cell lines to identify multiple opportunities for drug repurposing: Primary screen for control Hh wild type fibroblast cells (AID 1347106). Also: nearly all actives have a fitted effect of over 55% in size.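 As to activity change, negative = cytotoxic: a drop in luminescence marks cytotoxicity and a rise apparent proliferation.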 The note with it: Hh wild-type fibroblast viability, CellTiter-Glo luminescence, 48 h; series mostly up to 46 µM; activity change, negative = cytotoxic: at the top concentration. The source says:
Drug repurposing or repositioning has been offered as a strategy for drug development in oncology programs. This approach has special potential for childhood cancers and other rare or orphan diseases, where the expected return on new drug development has been a disincentive to pharmaceuticals.
In this project we exploit the poly-pharmacology of drugs to discover new indications via phenotypic screening of a panel of 19 well-characterized cell lines derived from solid tumors seen in children and adolescents. The goal is to identify approved drugs with previously unrecognized anticancer properties that has the potential to reveal new mechanisms and biological processes involved in carcinogenesis or drug resistance. We employed a titration-based paradigm (quantitative high-throughput screening or qHTS), where all compounds were tested at multiple concentrations for their effect on cell viability. Concentration-response curves (CRCs) were derived directly from the primary screen, and both potency and efficacy values were used to identify compounds with robust bioactivity profiles. We screened the NIH Chemical Genomics Center (NCGC) Pharmaceutical Collection (NPC) and Mechanism Interrogation Plate (MIPE) small molecule collections of approved and investigational compounds against these cell lines; and measured metabolically active cells after 48 hours of compound treatment as a proxy for cell viability.
Assay Submitter: Nathalia J. Martinez, National Center for Advancing Translational Sciences, National Institutes of Health, Rockville, MD, USA; email: natalia.martinez@nih.gov
[1] Shen, M et al. Quantitative high-throughput phenotypic screening of pediatric cancer cell lines identifies multiple opportunities for drug repurposing. Oncotarget 2017 Dec 19;9(4):4758-4772. PMID 29435139.
The cells were obtained from University of North Carolina (UNC), Pediatric Preclinical Testing Program (PPT), and Coriell Institute (CI).
qHTS cell viability assay:
Cells were assayed in growth media at a density of 500-1,000 cells/well. Five microliters of cells were dispensed into 1,536-well, white, solid-bottom, TC-treated plates (Greiner Bio One) using a multidrop dispenser and incubated at 37 degrees C, 5% CO2, under a humidified atmosphere for 5 hours. Twenty-three nanoliters of compounds and controls (neutral control DMSO or positive control bortezomib at final concentration of 2.3 µM) were subsequently transferred by Kalypsys pintool. For primary screens, the MIPE collection was tested at 11-point dilutions (final concentrations range from 0.78 nM to 46 µM) and the NPC collection at 8-point dilutions (final concentrations range from 0.59 nM to 46 µM). Compounds tested in follow-up screens were assayed at 11-point dilutions. Cells were incubated for 48 hours, followed by addition of 3 µL of CellTiter-Glo (Promega). After a 15 min incubation at room temperature, samples were analyzed for luminescence intensity using a ViewLux High-throughput CCD imager equipped with clear filters.
In the case of `COC(=O)N1CCN(Cc2cccc(NC(=O)Nc3ccc(C)nc3)c2F)CC1`, the “activity change, negative = cytotoxic” value is 2.24%.

Turning to `c1cc(OCCN2CCCCC2)cc(-c2n[nH]c3ccc(-c4ncn[nH]4)cc23)c1`, the “activity change, negative = cytotoxic” value was 2.61%.

Regarding `CN(CC=CC#CC(C)(C)C)Cc1cccc2ccccc12`, the “activity change, negative = cytotoxic” value is 14.8%.

With `CC(NCCc1ccc(O)cc1)C(O)c1ccc(O)cc1` (stereo not given), the “activity change, negative = cytotoxic” value was 9.39%.

With `CN(C)c1nc(Cc2ccc(NC(=O)c3ccc(C(F)(F)F)cc3)cc2)nc(N(C)C)c1CC(=O)O`, the “activity change, negative = cytotoxic” value is 16%.

As for `O=C1CN2Cc3c(ccc(Cl)c3Cl)N=C2N1`, the “activity change, negative = cytotoxic” value is 1.1%.

Take `O=C(O)C1=CO[C@@H](O[C@@H]2O[C@H](CO)[C@H](O)[C@H](O)[C@H]2O)[C@@H]2C(CO)=CC[C@H]12`: the “activity change, negative = cytotoxic” value was 0.402%.

`O=C1CCCC(=O)C1C(=O)c1ccc(C(F)(F)F)cc1[N+](=O)[O-]`: the “activity change, negative = cytotoxic” value was 9.47%.

As to `CC1=C[C@@H]2[C@@H]([C@@H](O)C[C@@]3(C)[C@H]2C[C@@H](C)[C@]3(O)C(=O)CO)[C@@]2(C)Cc3cnn(-c4ccccc4)c3C=C12`, the “activity change, negative = cytotoxic” value is -7.7%.

In the case of `CC=C(C(=CC)c1ccc(O)cc1)c1ccc(O)cc1`, the “activity change, negative = cytotoxic” value was -13.2%.

For the molecule `Cc1csc(-c2nnc(Nc3ccc(Oc4ncccc4-c4ccnc(N)n4)cc3)c3ccccc23)c1`, the “activity change, negative = cytotoxic” value is -4.56%.

As to `O=C(O)c1nc(=O)[nH]c(=O)[nH]1`, the “activity change, negative = cytotoxic” value was -1.61% [at 16.1 µM].

On to `COc1cc2c(cc1OC)[C@@H]1Cc3ccc(OC)c(OC)c3CN1CC2`, for which the “activity change, negative = cytotoxic” value is -6.78%.

Consider `CCCCOCCOc1nc(-c2ccc(C(=O)O)c(F)c2)sc1C`, for which the “activity change, negative = cytotoxic” value is -16.8%.

For `O=C(c1ccc(F)c(F)c1Nc1ccc(I)cc1F)N1CC(O)([C@H]2CCCCN2)C1`, the Potency was 16.6 µM (active).

As to `CC(C)=CCCC(C)=CCCC(C)=CCCC(C)=CCCC(C)=CCCC(C)=CCCC(C)=CCCC(C)=CCCC(C)=CCO`, the “activity change, negative = cytotoxic” value was 6.64%.

On to `COc1cc2nccc(Oc3ccc(NC(=O)Nc4ccc(F)cc4F)c(F)c3)c2cc1OC`, for which the “activity change, negative = cytotoxic” value is -2.33%.

With `NC(=O)c1ncn([C@@H]2O[C@H](CO)[C@@H](O)[C@@H]2O)n1`, the “activity change, negative = cytotoxic” value is -2.91%.

As to `O=[N+]([O-])c1ccc(Nc2ccccc2-c2ccccc2)c2nonc12`, the “activity change, negative = cytotoxic” value is 1.28%.

For the molecule `CCNC(=O)Nc1ccc(Oc2ncnc(N)c2C=NOC)cc1Cl`, the “activity change, negative = cytotoxic” value is -0.461%.

`NS(=O)(=O)c1cc(Cl)c(Cl)c(S(N)(=O)=O)c1`: the “activity change, negative = cytotoxic” value is 2.38%.

Turning to `CNC(=O)c1cc(Oc2ccc(NC(=O)Nc3ccc(Cl)c(C(F)(F)F)c3)c(F)c2)ccn1`, the “activity change, negative = cytotoxic” value is 2.14%.

On to `CON(C)C(=O)N1N=C(c2cc(F)ccc2F)S[C@]1(CCCN)c1ccccc1`, for which the “activity change, negative = cytotoxic” value is -4.75%.

With `COc1nc(C)cnc1NS(=O)(=O)c1cccnc1-c1ccc(-c2nnco2)cc1`, the “activity change, negative = cytotoxic” value is 8.66%.

With `OC[C@H]1O[C@@H](O[C@H]2[C@@H](O)[C@@](O)(CO)O[C@@H]2CO)[C@H](O)[C@@H](O)[C@@H]1O`, the “activity change, negative = cytotoxic” value was 8.54%.

With `CC(C)(CO)[C@@H](O)C(=O)NCCC(=O)O`, the “activity change, negative = cytotoxic” value is 3.81%.

For the molecule `C[C@]12CCC3=C4CCC(=O)C=C4CC[C@@H]3[C@H]1CC[C@@]2(O)CC#N`, the “activity change, negative = cytotoxic” value was -13.6%.

`CN(C)CCN(C)C(=O)c1ccc(NC(=O)Nc2ccc(-c3nc(N4CCOCC4)c4ccn(CC(F)(F)F)c4n3)cc2)cc1`: the Potency was 0.0526 µM (active).

Consider `N#CC(c1ccnc(NCCc2cccnc2)n1)c1nc2ccccc2s1` (stereo not given), for which the “activity change, negative = cytotoxic” value is -3.2%.

For the molecule `CN1CCN(c2ncc(-c3cc(Cl)cc(Cl)c3Cl)c(N)n2)CC1`, the “activity change, negative = cytotoxic” value was -14.1%.

`CCCCn1c(=O)n(Cc2ccccc2F)c(=O)c2[nH]c(Cc3ccc(NC(C)=O)cc3)nc21`: the “activity change, negative = cytotoxic” value was -11.8%.

`Cc1ccc(NC(=O)c2cccc(N(C)C)c2)cc1NC(=O)c1ccc(O)cc1`: the “activity change, negative = cytotoxic” value is 13.4%.

In the case of `O=C(C=Cc1ccc(O)cc1)c1ccc(O)cc1O`, the “activity change, negative = cytotoxic” value is 1.9%.

Take `COc1ccc2ccc(=O)oc2c1CC=C(C)C`: the “activity change, negative = cytotoxic” value was -5.08%.

For `COc1c(C)c2c(c(O)c1CC=C(C)CCC(=O)O)C(=O)OC2`, the “activity change, negative = cytotoxic” value is -16.1%.

With `CC[C@H](C)C(=O)O[C@H]1C[C@H](O)C=C2C=C[C@H](C)[C@H](CC[C@@H](O)C[C@@H](O)CC(=O)O)[C@H]21`, the “activity change, negative = cytotoxic” value is 16.4%.

Consider `CCCCCCCCCCCCCC(=O)N[C@H](CO)[C@H](O)c1ccc([N+](=O)[O-])cc1`, for which the “activity change, negative = cytotoxic” value is 9.04%.

In the case of `COC1CCC(C(=O)c2ccc3nc4c(cc3c2)CCCO4)CC1` (stereo not given), the “activity change, negative = cytotoxic” value was 0.912%.

For `Cc1cccc2c1CC[C@H](CN1CCC(c3c(Cl)cccc3Cl)CC1)C[C@@H]2O`, the “activity change, negative = cytotoxic” value is -1.63%.

Take `CC(O)=C(C#N)C(=O)Nc1ccc(C(F)(F)F)cc1`: the “activity change, negative = cytotoxic” value is -16.3%.
